# “And” between values parts separate entries of the source, which are not always exact repeats. Identical values can stand only once. Records with an inconclusive call do not appear. A call without a number means that no potency is given here. More than one record can exist for a structure, and the calls need not agree. The source made the active and inactive calls. Calls follow the shape of the dose curve; as a rule, active = well fitted curve in the direction sought with a large enough effect in the repeat runs; inconclusive = weak or mixed curves; inactive = no such curve, though single readings can be large; an effect the other way counts as inactive or inconclusive.
# Experiment: qHTS RealTime-Glo MT Cell Viability Assay in HepG2 cells - 24 hour (AID 1224867)
# Conditions: RealTime-Glo luminescence; series mostly up to 76.8 µM
# Outline: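 Luminescence read-out: viable HepG2 cells reduce a prosubstrate to a NanoLuc substrate, giving a signal proportional to live cell number. Reads taken at 0, 8, 16, 24, 32 and 40 h of compound exposure at 37 C.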
# Also: nearly all actives have a fitted effect of over 50% in size.
# Potency is read from the fitted curve at half-maximal effect.
SMILES,Potency,"activity change, negative = cytotoxicity"
CCCCCl,inactive,–
N#CC(C#N)=C(C#N)C#N,inactive,–
O=C(O)COc1cc(Cl)c(Cl)cc1Cl,inactive,–
CCCC(C)(COC(N)=O)COC(=O)NC(C)C (centres undefined),inactive,–
CCOP(=S)(S)OCC,inactive,–
C=CCc1ccccc1O,inactive,–
CC(C)(C)OOC(C)(C)CCC(C)(C)OOC(C)(C)C,inactive,–
O=S(=O)(c1ccccc1)c1ccccc1,inactive,–
Nc1c(Br)cc(Br)c2c1C(=O)c1ccccc1C2=O,–,-0.948% [at 15.8 µM] (inactive)
O=C(O)c1ccc(=O)[nH]c1,inactive,–
CCCSP(=S)(OCC)Oc1ccc(SC)cc1 (centres undefined),inactive,–
CCOP(=S)(OCC)Oc1ccc(S(C)=O)cc1 (centres undefined),inactive,–
C=C(C)C(=O)OCCCCOC(=O)C(=C)C,inactive,–
C=C(Cl)Cl,inactive,–
NNCCO,inactive,–
O=C(N[C@H]1CN2CCC1CC2)c1ccc2c(c1)OCCO2,inactive,–
ClCc1ccccc1Cl,inactive,–
Nc1ccccc1C(=O)OCCc1ccccc1,inactive,–
O=C=NC1CCCCC1,inactive,–
N#CC1(N=NC2(C#N)CCCCC2)CCCCC1,inactive,–
CCOC(C(=O)OCCN(C)C)(c1ccccc1)c1ccccc1,inactive,–
CC1(C)CC(=O)CC(C)(C)N1[O],inactive,–
CCC[N+](CCC)(CCC)CCC,inactive,–
C[C@H]1[C@@H]2Cc3ccc(O)cc3[C@@]1(C)CCN2C,inactive,–
CC(C)(C)NCC(O)c1ccccc1Cl (centres undefined),inactive,–
CCCCNC(=O)OCC#CI,7.72 µM (active) and 3.89 µM (active),–
CC(C)CCCCCCCOC(=O)c1ccccc1C(=O)OCCCCCCCC(C)C,inactive,–
C1CS1,inactive,–

# Experiment: qHTS RealTime-Glo MT Cell Viability Assay in HEK293 cells - 32 hour (AID 1224868)
# Conditions: RealTime-Glo luminescence; series mostly up to 76.8 µM
# Outline: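 Nonlytic real-time viability readout: viable cells convert prosubstrate to NanoLuc substrate, giving luminescence proportional to live cell number. HEK293, 600 cells/well, compound added after 5 h, continuous culture at 37 C.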
row,SMILES,Potency
1,CCCCCl,inactive
2,CC(C)(C)NCC(O)c1cc(Cl)c(N)c(C(F)(F)F)c1 (centres undefined),inactive
3,O=C(Cc1ccccc1)OCCc1ccccc1,inactive
4,N#CC(C#N)=C(C#N)C#N,inactive
5,O=C(O)COc1cc(Cl)c(Cl)cc1Cl,inactive and 15.5 µM (active)
6,CCCC(C)(COC(N)=O)COC(=O)NC(C)C (centres undefined),inactive
7,CN1CC[C@]23c4c5ccc(O)c4O[C@H]2[C@@H](O)C=C[C@H]3[C@H]1C5,inactive
8,CCOP(=S)(S)OCC,inactive
9,CC(C)(C)OOC(C)(C)CCC(C)(C)OOC(C)(C)C,inactive
10,O=S(=O)(c1ccccc1)c1ccccc1,inactive
11,O=C(O)c1ccc(=O)[nH]c1,inactive
12,CCNC(=O)NC(=O)/C(C#N)=N/OC,inactive
13,C=CCOCC1CO1 (centres undefined),inactive
14,CCCSP(=S)(OCC)Oc1ccc(SC)cc1 (centres undefined),inactive
15,CCOP(=S)(OCC)Oc1ccc(S(C)=O)cc1 (centres undefined),inactive
16,C=C(C)C(=O)OCCCCOC(=O)C(=C)C,inactive
17,C=C(Cl)Cl,inactive
18,Clc1ccc(Cl)c(Cl)c1,inactive

row,SMILES,Potency
1,NNCCO,inactive
2,O=C(N[C@H]1CN2CCC1CC2)c1ccc2c(c1)OCCO2,inactive
3,ClCc1ccccc1Cl,inactive
4,Nc1ccccc1C(=O)OCCc1ccccc1,24.5 µM (active)
5,O=C=NC1CCCCC1,inactive
6,c1ccc2c(c1)sc1ccccc12,inactive
7,N#CC1(N=NC2(C#N)CCCCC2)CCCCC1,inactive
8,CCOC(C(=O)OCCN(C)C)(c1ccccc1)c1ccccc1,inactive
9,CC1(C)CC(=O)CC(C)(C)N1[O],inactive
10,CCC[N+](CCC)(CCC)CCC,inactive
11,Nc1cc(Cl)cc(C(=O)O)c1Cl,inactive
12,C[C@H]1[C@@H]2Cc3ccc(O)cc3[C@@]1(C)CCN2C,inactive
13,CCCCCCCCCCCCN(C)C,inactive
14,CC(C)(C)NCC(O)c1ccccc1Cl (centres undefined),inactive
15,COc1cc(C[C@@H](C)N)c(OC)cc1Br,inactive
16,CCCCNC(=O)OCC#CI,24.4 µM (active) and 24.5 µM (active)
17,CC(C)CCCCCCCOC(=O)c1ccccc1C(=O)OCCCCCCCC(C)C,inactive
18,C1CS1,inactive

# Experiment: A CellTox Green Cytotoxicity Assay to monitor cytotoxicity in HEK293 cells - 0 hour (AID 1224869)
# Conditions: CellTox Green fluorescence; series mostly up to 76.8 µM
# Outline: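 Read-out: fluorescence of a cell-impermeant cyanine dye staining DNA of dead cells, proportional to cytotoxicity. HEK293, 600 cells/well with reagent, compound (23 nL DMSO) added after 5 h; reads at 0, 8, 16, 24, 32, 40 h.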
row,SMILES,Potency
1,CCCCCl,inactive
2,CC(C)(C)NCC(O)c1cc(Cl)c(N)c(C(F)(F)F)c1 (centres undefined),inactive
3,O=C(Cc1ccccc1)OCCc1ccccc1,inactive
4,N#CC(C#N)=C(C#N)C#N,inactive
5,CCCC(C)(COC(N)=O)COC(=O)NC(C)C (centres undefined),inactive
6,CN1CC[C@]23c4c5ccc(O)c4O[C@H]2[C@@H](O)C=C[C@H]3[C@H]1C5,inactive
7,O=S(=O)(c1ccccc1)c1ccccc1,inactive
8,COc1cc(CC(C)N)c(OC)cc1Br (centres undefined),inactive
9,O=C(O)c1ccc(=O)[nH]c1,inactive
10,CCNC(=O)NC(=O)/C(C#N)=N/OC,inactive
11,C=CCOCC1CO1 (centres undefined),inactive
12,CCCSP(=S)(OCC)Oc1ccc(SC)cc1 (centres undefined),inactive
13,C=C(C)C(=O)OCCCCOC(=O)C(=C)C,inactive
14,C=C(Cl)Cl,inactive
15,Clc1ccc(Cl)c(Cl)c1,inactive
16,NNCCO,inactive
17,O=C(N[C@H]1CN2CCC1CC2)c1ccc2c(c1)OCCO2,inactive
18,ClCc1ccccc1Cl,inactive
19,Nc1ccccc1C(=O)OCCc1ccccc1,inactive and 43.6 µM (active)
20,O=C=NC1CCCCC1,inactive
21,N#CC1(N=NC2(C#N)CCCCC2)CCCCC1,inactive
22,CCOC(C(=O)OCCN(C)C)(c1ccccc1)c1ccccc1,inactive
23,CC1(C)CC(=O)CC(C)(C)N1[O],inactive
24,Nc1cc(Cl)cc(C(=O)O)c1Cl,inactive
25,C[C@H]1[C@@H]2Cc3ccc(O)cc3[C@@]1(C)CCN2C,inactive
26,CCCCCCCCCCCCN(C)C,inactive
27,CC(C)(C)NCC(O)c1ccccc1Cl (centres undefined),inactive
28,COc1cc(C[C@@H](C)N)c(OC)cc1Br,inactive
29,CC(C)CCCCCCCOC(=O)c1ccccc1C(=O)OCCCCCCCC(C)C,inactive
30,C1CS1,inactive

# From PubChem BioAssay (Tox21)
